Measurements reported in PubChem BioAssay (NCATS).
Records with an inconclusive call do not appear. Calls of active or inactive are those of the source. Calls come from the whole dose curve; as a rule, active = well fitted curve in the direction sought with a large enough effect; inconclusive = small, poorly fitted or top-dose-only effect, or another doubt; inactive = no such curve, though single readings can be large; an effect the other way counts as inactive or inconclusive.

Legend:
[1] = qHTS of pediatric cancer cell lines to identify multiple opportunities for drug repurposing: Confirmatory screen for NB-EBc1 cells (AID 1347115);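 note: cells exposed to compound for 48 h before the viability read; nearly all actives have a fitted effect of over 45% in size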
Summary of the method: (§1)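 Cells (500-1,000/well) rested 5 h, then received compounds for 48 h; metabolically active cells were measured by CellTiter-Glo luminescence. Final concentrations spanned up to 46 µM (MIPE, 11-point) or 0.59 nM-46 µM (NPC, 8-point) in primary screens, 11-point in follow-ups.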

[2] = qHTS of pediatric cancer cell lines to identify multiple opportunities for drug repurposing: Confirmatory screen for SJ-GBM2 cells (AID 1347116); note: nearly all actives have a fitted effect of over 60% in size
Summary of the method: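 Viability measured as metabolically active cells via CellTiter-Glo luminescence following 48 hours of compound exposure, 11-point dilutions in confirmatory testing. 500-1,000 cells/well plated 5 hours before dosing; controls were DMSO and 2.3 µM bortezomib.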

[3] = qHTS of pediatric cancer cell lines to identify multiple opportunities for drug repurposing: Confirmatory screen for BT-37 cells (AID 1347117); note: nearly all actives have a fitted effect of over 55% in size
Summary of the method: as §1

[4] = qHTS of pediatric cancer cell lines to identify multiple opportunities for drug repurposing: Confirmatory screen for TC32 cells (AID 1347118);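 note: cells exposed to compound for 48 h before the read; nearly all actives have a fitted effect of over 65% in size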
Summary of the method: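 Luminescent ATP read-out (CellTiter-Glo) of metabolically active TC32 cells after 48 h exposure. Concentration-response curves came from 11-point (MIPE, 0.78 nM–46 µM) or 8-point (NPC, 0.59 nM–46 µM) primary titrations; follow-up used 11 points.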

[5] = qHTS of pediatric cancer cell lines to identify multiple opportunities for drug repurposing: Confirmatory screen for U-2 OS cells (AID 1347122); note: nearly all actives have a fitted effect of over 65% in size
Summary of the method: as §1

[6] = qHTS of pediatric cancer cell lines to identify multiple opportunities for drug repurposing: Confirmatory screen for Rh41 cells (AID 1347123);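 note: 48 h compound exposure; nearly all actives have a fitted effect of over 60% in size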
Summary of the method: as §1

[7] = qHTS of pediatric cancer cell lines to identify multiple opportunities for drug repurposing: Confirmatory screen for RD cells (AID 1347124);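 note: cells exposed to compound for 48 h before viability readout; nearly all actives have a fitted effect of over 65% in size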
Summary of the method: as §1

[8] = qHTS of pediatric cancer cell lines to identify multiple opportunities for drug repurposing: Confirmatory screen for Rh18 cells (AID 1347125); note: nearly all actives have a fitted effect of over 55% in size
Summary of the method: as §1

[9] = qHTS of pediatric cancer cell lines to identify multiple opportunities for drug repurposing: Confirmatory screen for Rh30 cells (AID 1347126); note: nearly all actives have a fitted effect of over 55% in size
Summary of the method: as §1

[10] = qHTS of pediatric cancer cell lines to identify multiple opportunities for drug repurposing: Confirmatory screen for Saos-2 cells (AID 1347127); note: nearly all actives have a fitted effect of over 60% in size
Summary of the method: as §1

[11] = qHTS of pediatric cancer cell lines to identify multiple opportunities for drug repurposing: Confirmatory screen for SK-N-SH cells (AID 1347129);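 note: cells exposed to compound for 48 h before viability read; nearly all actives have a fitted effect of over 60% in size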
Summary of the method: as §1

[12] = system: Zika virus NS2B-NS3 protease; test: Primary screen GU AMC qHTS for Zika virus inhibitors (AID 1347154); note: nearly all actives have a fitted effect of over 70% in size
Summary of the method: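 Fluorogenic AMC-substrate cleavage by noncovalent NS2B-NS3 protease complex (25 nM, pH 8.0 Tris buffer with Tween 20) followed for 15 minutes at room temperature (~20% conversion). Percent inhibition from ex340/em450 signal change, fitted by 4-parameter Hill equation.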

[13] = qHTS of pediatric cancer cell lines to identify multiple opportunities for drug repurposing: Confirmatory screen for control Hh wild type fibroblast cells (AID 1347121); note: nearly all actives have a fitted effect of over 70% in size
Summary of the method: as §1

[14] = qHTS of pediatric cancer cell lines to identify multiple opportunities for drug repurposing: Confirmatory screen for OHS-50 cells (AID 1347128);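 note: compound exposure lasted 48 h at 37 degrees C; nearly all actives have a fitted effect of over 55% in size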
Summary of the method: as §1

Furin (Homo sapiens) = Furin (Homo sapiens) (UniProt P09958); test: Furin counterscreen qHTS for Zika virus inhibitors (AID 1347149); note: nearly all actives have a fitted effect of over 70% in size
Summary of the method: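 Counterscreen measures cleavage of 2 microM BOC-RVRR-AMC, below its ~15 microM Km, by 5 nM full-length human furin at pH 7.0 after a 15-min compound preincubation. Inhibition derives from the 15-min fluorescence increase at 37C.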

[15] = system: Zika virus NS2B-NS3 protease (linked construct); test: Confirmatory screen NINDS AMC qHTS for Zika virus inhibitors (AID 1347152); note: nearly all actives have a fitted effect of over 70% in size
Summary of the method: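 Concentration-response confirmation used the NINDS linked protease (NS2B hydrophilic domain joined to NS3 protease domain), 1 nM, with a 15-min compound preincubation. Substrate, Nle-KRR-AMC at 10 microM, was read by UV fluorescence before and after 15 min.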

[16] = qHTS of pediatric cancer cell lines to identify multiple opportunities for drug repurposing: Confirmatory screen for MG 63 (6-TG R) cells (AID 1347119); note: nearly all actives have a fitted effect of over 55% in size
Summary of the method: as §1

Measured: Potency
Potency is the fitted concentration of half-maximal effect.

Chain of Furin (Homo sapiens) (P09958 whole entry, looked up): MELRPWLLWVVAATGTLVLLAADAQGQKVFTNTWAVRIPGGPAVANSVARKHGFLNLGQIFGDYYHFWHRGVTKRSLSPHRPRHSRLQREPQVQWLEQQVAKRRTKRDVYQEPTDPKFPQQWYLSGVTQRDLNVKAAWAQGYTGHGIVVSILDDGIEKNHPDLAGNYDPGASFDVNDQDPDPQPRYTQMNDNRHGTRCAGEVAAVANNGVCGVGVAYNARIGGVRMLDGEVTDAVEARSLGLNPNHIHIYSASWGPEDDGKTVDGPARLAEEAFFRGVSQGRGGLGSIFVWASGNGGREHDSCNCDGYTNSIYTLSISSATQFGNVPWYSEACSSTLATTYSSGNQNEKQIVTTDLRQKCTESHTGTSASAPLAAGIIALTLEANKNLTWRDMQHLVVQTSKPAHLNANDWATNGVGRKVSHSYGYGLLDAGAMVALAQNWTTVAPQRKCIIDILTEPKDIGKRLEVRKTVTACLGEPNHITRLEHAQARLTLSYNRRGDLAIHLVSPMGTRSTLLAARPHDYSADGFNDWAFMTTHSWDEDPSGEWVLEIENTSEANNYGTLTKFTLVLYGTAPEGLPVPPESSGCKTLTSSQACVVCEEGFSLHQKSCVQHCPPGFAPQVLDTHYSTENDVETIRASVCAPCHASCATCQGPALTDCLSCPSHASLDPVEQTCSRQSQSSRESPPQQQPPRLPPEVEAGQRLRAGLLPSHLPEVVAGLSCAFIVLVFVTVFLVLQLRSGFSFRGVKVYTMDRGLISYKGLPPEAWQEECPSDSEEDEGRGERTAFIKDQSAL

COc1cccc2nc(-c3cccs3)nc(NN3C(=O)C=C(C)C3=O)c12
active: [1] 2.08 µM | [2] 7.37 µM | [3] 1.04 µM | [4] 737 nM | [5] 1.85 µM | [6] 0.827 µM | [7] 5.22 µM | [8] 20.8 µM | [9] 3.69 µM | [10] 2.93 µM | [11] 2.96 µM
inactive: [12]

CCOc1cc2ncc(C#N)c(Nc3ccc(F)c(Cl)c3)c2cc1NC(=O)C=CCN(C)C
inactive: [1] | [2] | [13] | [7] | [8] | [12]
active: [3] 0.0657 µM | [4] 58.5 nM | [10] 0.104 µM | [14] 0.147 µM

CCN1CCN(Cc2ccc(-c3cc4c(N[C@H](C)c5ccccc5)ncnc4[nH]3)cc2)CC1
active: [1] 38 µM | [2] 30.2 µM | [3] 2.69 µM | [4] 759 nM | [13] 42.7 µM | [5] 12 µM | [6] 1.51 µM | [7] 21.4 µM | [8] 33.9 µM | [9] 15.1 µM | [10] 4.27 µM | [14] 4.79 µM | [11] 10.8 µM | Furin (Homo sapiens) 27.8 µM | [15] 44.1 µM | [12] 17.1 µM

O=c1[nH]nc(Sc2ncc([N+](=O)[O-])s2)n1-c1ccc2c(c1)OCCO2
inactive: [12]
active: [1] 7.37 µM | [2] 13.1 µM | [3] 16.5 µM | [16] 11.7 µM | [5] 9.27 µM | [6] 10.4 µM | [7] 9.27 µM | [9] 7.37 µM | [10] 8.27 µM | [14] 13.1 µM | [11] 9.35 µM

COc1cccc(Nc2c(C(N)=O)cnc3c(C)cc(S(=O)(=O)c4cccc(C(=O)N(C)C)c4)cc23)c1
active: [4] 512 nM
inactive: [1] | [2] | [3] | [13] | [5] | [10] | [14] | [11] | [12]

Cn1c2ccccc2c2c3c(c4c5ccccc5n(CCC#N)c4c21)CNC3=O
inactive: [13] | [8] | [12]
active: [1] 23.3 µM | [3] 5.85 µM | [4] 4140 nM | [5] 3.69 µM | [6] 29.3 µM | [10] 9.27 µM | [14] 11.7 µM | [11] 14.8 µM

Cc1nc(Nc2n[nH]c3c2CN(C(=O)N[C@H](CN(C)C)c2ccccc2)C3(C)C)c2sccc2n1
not listed: [3] | [4] | [8] | [14] | Furin (Homo sapiens) | [15] | [16]
inactive: all other assays above
